Screening results from PubChem.
This is a sample that favours compounds with a hit; in the whole collection about 6.8% have one here.
T cruzi growth-1 – blocks T. cruzi growth in NIH3T3 culture. T. cruzi beta-gal in NIH3T3, GalScreen luminescence, 90 h. inhibition, % at 8.34 µM. hit rate 5.9% among 77,000. AID 624255;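 active means mean inhibition above about 93%, with at least 55% of replicates each passing it, limit read from the data, passing the limit was not always enough; inconclusive means only one of those two conditions holds; inactive means neither condition holds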
C diff growth – C. difficile growth inhibition; Clostridium difficile clinical isolate growth, OD600, 24 h; stronger effect = lower value; growth activity, negative = inhibition, % at 16 µg/mL (by protocol); hit rate 0.25% among 86,000;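 active means mean growth activity at or below -80% and every replicate also at or below -80%; inconclusive means mean at or below -80% but some replicate above -80%; inactive means mean growth activity above -80%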;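 further: 0% = DMSO wells and -100% = levofloxacin 16 µg/mL wells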
Pf Dd2 inh – blocks growth of Plasmodium falciparum Dd2 parasites. P. falciparum Dd2 growth, SYBR Green, 72 h; stronger effect = lower value. activity change, % at 10 µM. hit rate 2.3% among 94,000; in the data active means activity change below about -80%; inconclusive means no clear call, values can overlap the other calls
T cruzi growth-2 – blocks T. cruzi growth in NIH3T3 host cells | shares compounds with T cruzi growth-1 | T. cruzi beta-gal in NIH3T3, GalScreen luminescence, 90 h | inhibition, % at 8.35 µM | hit rate 72% among 5,600;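 active means mean replicate inhibition above about 95% and at least 55% of replicates individually reaching it, limit read from the data; inconclusive means only one of the two criteria is met; inactive means neither criterion is met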
T cruzi growth-3 – blocks T. cruzi growth in NIH3T3 host cells | T. cruzi beta-gal in NIH3T3, GalScreen luminescence, 90 h | inhibition, % at 2.09 µM | shares compounds with T cruzi growth-1 | hit rate 21% among 5,600;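 active means mean inhibition above about 95%, with at least 55% of replicates also reaching it, limit read from the data; inconclusive means meets just one of the two conditions; inactive means meets neither condition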;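 further: plate controls were neutral control median for no effect and positive control median for full effect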
NIH3T3 tox – NIH/3T3 (mouse) viability loss; shares compounds with T cruzi growth-1; NIH/3T3 viability, CellTiter-Glo ATP luminescence, 90 h; cytotoxicity (signal decrease), % at 8.35 µM; hit rate 14% among 5,600; AID 651742;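 active means mean signal decrease across replicates above about 35% based on untreated-well scatter, with enough replicates individually passing, limit read from the data; inconclusive means no rule stated though some were filed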;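 further: 0% = median of neutral control wells and 100% = median of positive control wells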
NIH3T3 tox 2 – cytotoxicity in mouse NIH/3T3 fibroblasts | hit rate 56% among 5,600 | NIH/3T3 viability, CellTiter-Glo ATP luminescence, 90 h | inhibition, % at 24.9 µM | shares compounds with T cruzi growth-1;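 active means mean loss of cell viability signal at or above a set limit, and enough replicates individually reaching it; inconclusive means meets only the mean limit or only the replicate share; inactive means meets neither condition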;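 further: 0% = median of neutral control wells and 100% = median of positive control wells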
The depositor's hits bear a star; u = inconclusive; x = not tested or not shown.

SMILES	T cruzi growth-1	C diff growth	Pf Dd2 inh	T cruzi growth-2	T cruzi growth-3	NIH3T3 tox	NIH3T3 tox 2
C[C@H]1CCCCO[C@@H](CN(C)C(=O)Nc2ccc3c(c2)OCO3)[C@@H](C)CN([C@@H](C)CO)C(=O)c2cc(NC(=O)Cc3ccccc3)ccc2O1	u	-1	-60	103*	11	6	-9
C/C=C/c1ccc([C@H]2[C@@H](CO)N3CCCCN(CCC(F)(F)F)C[C@@H]23)cc1	85	4	-7	x	x	x	x
C[C@H]1CN([C@@H](C)CO)S(=O)(=O)c2ccc(/C=C/c3ccccc3)cc2O[C@@H]1CN(C)C(=O)Nc1cc(F)ccc1F	x	1	43	x	x	x	x
COC(=O)C[C@H]1CC[C@H]2[C@H](COc3ccc(NC(=O)c4cscn4)cc3C(=O)N2C)O1	4	1	-61	x	x	x	x
CCCC#Cc1ccc([C@@H]2[C@@H](CO)N(C(=O)C3CCC3)[C@H]2C#N)cc1	92	-3	-35	x	x	x	x
OC[C@H]1[C@@H](c2ccc(-c3ccccc3)cc2)[C@@H]2CN(CCC(F)(F)F)CCCCN12	65	1	-66	x	x	x	x
Cc1nn(C)cc1NC(=O)C[C@H]1CC[C@H]2[C@H](COc3ccc(NC(=O)Nc4cccc(Cl)c4)cc3C(=O)N2C)O1	3	-1	-2	x	x	x	x
Cc1cccc(S(=O)(=O)N[C@H]2CC[C@@H](CCNC(=O)Nc3cc(F)ccc3F)O[C@H]2CO)c1	20	6	8	x	x	x	x
N#Cc1ccc(-c2ccc([C@H]3[C@H](CO)N4CCCCN(S(=O)(=O)c5ccccc5)C[C@@H]34)cc2)cc1	116*	20	-36	108*	55	51*	88*
CC(C)C#Cc1ccc2c(c1)O[C@H](CN(C)Cc1cccnc1)[C@H](C)CN([C@@H](C)CO)S2(=O)=O	104*	0	-28	98*	56	u	65*
COc1cccc(NC(=O)Nc2ccc3c(c2)C(=O)N(C)[C@H]2CC[C@@H](CC(=O)O)O[C@@H]2CO3)c1	56	-2	-18	x	x	x	x
C[C@H](CO)N1C[C@H](C)[C@H](CN(C)Cc2ccc(C(=O)Nc3ccccc3N)cc2)Oc2c(NC(=O)c3nc4ccccc4s3)cccc2C1=O	u	x	-93*	102*	105*	23	64*
CCCC(=O)N1CC2(C1)CN(C(=O)C1CCOCC1)[C@@H](CO)c1[nH]c3cc(OC)ccc3c12	x	2	18	x	x	x	x
C[C@@H]1CN([C@H](C)CO)C(=O)c2cccc(NC(=O)c3ccncc3)c2O[C@H]1CN(C)S(=O)(=O)c1ccc(F)cc1	-3	-5	29	x	x	x	x
C[C@@H]1CN([C@H](C)CO)C(=O)c2cccc(NC(=O)NC3CCCCC3)c2O[C@H]1CN(C)Cc1ccc(C(=O)O)cc1	-22	5	-4	x	x	x	x
Cc1ccc(S(=O)(=O)N(C)C[C@@H]2Oc3cc(-c4cccc(F)c4)ccc3S(=O)(=O)N([C@@H](C)CO)C[C@@H]2C)cc1	121*	11	-51	100*	u	-4	37*
O=C(Nc1ccccc1)N1CCCCN2[C@@H](CO)[C@@H](c3ccc(-c4ccccc4F)cc3)[C@@H]2C1	95	57	-37	x	x	x	x
C[C@H]1CN([C@@H](C)CO)C(=O)c2cc(/C=C/c3ccccc3)cnc2O[C@H]1CN(C)C(=O)c1cccc(F)c1	107	-3	-62	x	x	x	x
C/C=C/c1ccc([C@@H]2[C@@H](CO)N3CCCCN(S(=O)(=O)c4cccc(C)c4)C[C@@H]23)cc1	108*	2	-37	100*	81	-6	73*
CCCC(=O)Nc1ccc2c(c1)OC[C@@H](C)N(Cc1nccs1)C[C@@H](C)[C@@H](OC)CN(C)C2=O	86	x	-27	x	x	x	x
Cc1ccc(S(=O)(=O)Nc2ccc3c(c2)C(=O)N([C@H](C)CO)C[C@@H](C)[C@H](CN(C)S(=O)(=O)c2ccccc2)OCCCC[C@H](C)O3)cc1	105*	-11	-44	108*	73	-12	1
O=C(C1CCC1)N1CCCCN2[C@@H](CO)[C@@H](c3ccc(-c4ccncc4)cc3)[C@@H]2C1	109*	-6	7	105*	86	20	51*
COc1ccc(S(=O)(=O)Nc2cccc3c2O[C@@H](CN(C)Cc2ccc(C(=O)Nc4ccccc4N)cc2)[C@H](C)CN([C@H](C)CO)C3=O)cc1	x	8	-34	x	x	x	x
CCCC#Cc1ccc2c(c1)O[C@@H](CN(C)C(=O)c1ccccc1F)[C@@H](C)CN([C@H](C)CO)S2(=O)=O	66	11	-77	x	x	x	x
O=C(c1cccc(F)c1)N1CC(=O)N2[C@H](CO)[C@H](c3ccc(-c4cccnc4)cc3)[C@@H]2C1	x	-1	10	x	x	x	x
SMILES	T cruzi growth-1	C diff growth	Pf Dd2 inh	T cruzi growth-2	T cruzi growth-3	NIH3T3 tox	NIH3T3 tox 2
C[C@@H]1CN([C@H](C)CO)C(=O)Cc2cc(NC(=O)C3CC3)ccc2O[C@@H]1CN(C)Cc1ccccc1	12	0	-29	x	x	x	x
COc1ccc(-c2cnc3c(c2)C(=O)N([C@H](C)CO)C[C@H](C)[C@@H](CN(C)C(=O)CN(C)C)O3)cc1	105*	-7	-7	36	3	23	2
COCC#Cc1ccc([C@H]2[C@@H](CO)N3CCCCN(S(=O)(=O)c4cccc(OC)c4)C[C@@H]23)cc1	16	1	-10	x	x	x	x
COc1ccc(C#Cc2ccc([C@H]3[C@H]4CN(C(=O)Nc5ccccc5)CCCCN4[C@H]3CO)cc2)cc1	119*	-2	-77	108*	56	19	22
COc1ccc(NC(=O)N(C)C[C@@H]2OCCCC[C@H](C)Oc3ccc(NC(=O)CCC(F)(F)F)cc3C(=O)N([C@@H](C)CO)C[C@@H]2C)cc1	43	-5	-53	x	x	x	x
COCC#Cc1ccc2c(c1)O[C@H](CN(C)C(=O)Nc1ccc(OC)cc1)[C@@H](C)CN([C@H](C)CO)S2(=O)=O	-75	0	-1	x	x	x	x
C[C@@H]1CN([C@@H](C)CO)C(=O)c2cc(NC(=O)Cc3ccccc3)ccc2O[C@@H]1CN(C)Cc1ccc(C(=O)O)cc1	27	-3	-2	x	x	x	x
C[C@H](O)C#Cc1ccc([C@@H]2[C@@H](CO)N3CCCCN(C(=O)c4ccc5c(c4)OCO5)C[C@@H]23)cc1	97*	-9	4	105*	32	31	44*
C[C@H](CO)N1C[C@H](C)[C@@H](CN(C)C(=O)Cc2ccccn2)Oc2ncc(-c3ccccc3)cc2C1=O	-52	-2	-7	x	x	x	x
CC(C)NC(=O)N(C)C[C@H]1Oc2ccc(NS(=O)(=O)c3cccs3)cc2CC(=O)N([C@H](C)CO)C[C@@H]1C	-5	-2	2	x	x	x	x
CCC(=O)N1CCCCN2[C@H](CO)[C@H](c3ccc(C#Cc4ccccc4F)cc3)[C@@H]2C1	120*	-17	-13	99*	88	69*	58*
